This is an account of results in PubChem BioAssay (NCI).

Structures are written as SMILES. About 83,000 compounds went through this panel and 20% of them were active in at least one assay; those are over-represented in the sample as a whole.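 Single-concentration screen, 48 h exposure, 96-well plates. Endpoint: percent growth. Below 10 = active.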 Values without a mark were called inactive. Activity calls are given as the source filed them. Where a SMILES comes first, the peptide text is derived from it. [ ]: non-standard residue; d: D form. ξ: configuration not given here. ξD = NC(CC(=O)O)C(=O)O

Test systems include NCI-H23 lung; NCI-H226 lung; NCI-H322M lung; HOP-62 NSCLC; NCI-H460 lung; NCI-H522 lung; A549/ATCC NSCLC; 786-0 renal; COLO 205 colon; HOP-92 NSCLC.
Common to all, as to assay: NCI-60 one-dose screen, 48 h (100 = growth as untreated, 0 = no growth, -100 = all killed)
What all share (conditions): 10 µM unless noted

For the compound `S=C=Nc1ccc(N2CCOCC2)cc1`, the growth in the assay on NCI-H23 lung was 92.1%; in the assay on NCI-H226 lung, 86%; with NCI-H322M lung, 96.1%; with HOP-62 NSCLC, 89.6%; with NCI-H460 lung, 99.8%; with NCI-H522 lung, 74.4%. The growth with A549/ATCC NSCLC was 89.8%; in the assay with 786-0 renal, 89.8%; in the assay on COLO 205 colon, 97.4%.

For the compound `CCN(CC)CC(O)CNc1ccc(NCC2CO2)c2c1C(=O)c1ccccc1C2=O` (configuration not stated), the growth in the assay on NCI-H23 lung is -43% (active); in the assay on NCI-H226 lung, 0.0591% (active); with NCI-H322M lung, -16.7% (active); in the assay with HOP-62 NSCLC, -34.9% (active); in the assay with NCI-H460 lung, -43.9% (active); with NCI-H522 lung it was -74.1% (active). For the same compound, the growth in the assay on A549/ATCC NSCLC is 7.32% (active); in the assay on 786-0 renal, -21.7% (active); in the assay on COLO 205 colon it was -40.8% (active).

Consider `CCCCCCCCc1cc(Cl)c(O)c(Cl)c1`, for which the growth in the assay with NCI-H23 lung is 103%; with NCI-H226 lung it was 104%; in the assay on NCI-H322M lung it was 121%; with HOP-62 NSCLC, 105%; with NCI-H460 lung, 109%; with NCI-H522 lung, 97.6%. The growth is 98.5% in the assay on A549/ATCC NSCLC and 108% with 786-0 renal.

Take `O=C1/C(=C/c2ccccc2)CCC/C1=C\c1ccccc1`: the growth with NCI-H23 lung was 88%; in the assay with NCI-H226 lung, 96%; in the assay on NCI-H322M lung, 94.9%; in the assay on HOP-62 NSCLC it was 109%; with NCI-H460 lung, 103%; with NCI-H522 lung, 78.7%. The growth in the assay on A549/ATCC NSCLC was 98.8%; in the assay on 786-0 renal, 87.7%.

Take `O=C1c2ccccc2C(=O)c2c(O)c(Cl)cc(O)c21`: the growth was 96.6% in the assay with NCI-H23 lung; 104% in the assay on NCI-H226 lung; 111% in the assay on NCI-H322M lung; 96.2% in the assay on HOP-62 NSCLC; 100% in the assay with NCI-H460 lung; 85.4% in the assay on NCI-H522 lung. Moreover, the growth with A549/ATCC NSCLC was 108%; in the assay with 786-0 renal, 99.2%; in the assay on COLO 205 colon it was 101%.

In the case of `C/C(=N\NC(=S)N1CC2CCC(CC2)C1)c1ccccn1`, the growth was 30.4% with NCI-H23 lung; 11.7% in the assay with NCI-H226 lung; 4.2% (active) with NCI-H322M lung; 24% in the assay on HOP-62 NSCLC; -3.66% (active) in the assay on NCI-H460 lung; 16.8% in the assay with NCI-H522 lung. Moreover, the growth in the assay with A549/ATCC NSCLC is 5.42% (active); with 786-0 renal it was 3.86% (active); with COLO 205 colon, 4.4% (active).

Take `O=C(Nc1cccc(C(F)(F)F)c1)Oc1ccc(Cl)c2cccnc12`: the growth in the assay with NCI-H23 lung is 8.91% (active); with NCI-H226 lung, 86.3%; with NCI-H322M lung, 101%; with HOP-62 NSCLC, 76.8%; in the assay on NCI-H460 lung, 10.4%; in the assay on NCI-H522 lung, -77.1% (active). Further, the growth is -1.52% (active) in the assay with A549/ATCC NSCLC, 88% in the assay on 786-0 renal and 89.6% in the assay with COLO 205 colon.

For `NCC(=O)NC(CC(=O)O)C(=O)O` (configuration not stated) (H-Gly-[ξD]-OH), the growth with NCI-H23 lung was 108%; with NCI-H226 lung it was 100%; in the assay on NCI-H322M lung it was 104%; in the assay on HOP-62 NSCLC it was 101%; in the assay with NCI-H460 lung, 110%; in the assay with NCI-H522 lung it was 87.1%. For the same compound, the results for the growth in the assay on A549/ATCC NSCLC, in the assay on 786-0 renal and with COLO 205 colon were 103%, 100% and 119%, respectively.

With `C(=N\Nc1ccc2ccccc2n1)/c1ccccn1`, the growth in the assay on NCI-H23 lung was 32.4%; in the assay with NCI-H226 lung, 10.9%; with NCI-H322M lung it was -5.75% (active); in the assay on HOP-62 NSCLC, 6.17% (active); in the assay on NCI-H460 lung it was 3.31% (active); in the assay with NCI-H522 lung, 20.2%. The results for the growth with A549/ATCC NSCLC, in the assay with 786-0 renal and with COLO 205 colon were 8.26% (active), 22.1% and 20%, respectively.

`O=C(c1ccccc1)C(Br)C(Br)c1ccccc1` (configuration not stated): the growth in the assay with NCI-H23 lung is 104%; in the assay on NCI-H226 lung it was 109%; in the assay on NCI-H322M lung it was 121%; with HOP-62 NSCLC, 103%; with NCI-H460 lung, 103%; in the assay with HOP-92 NSCLC, 46%. The growth in the assay with COLO 205 colon is 6.72% (active).

`CCNc1nnnn1CC`: the growth in the assay on NCI-H23 lung was 107%; in the assay with NCI-H226 lung, 102%; with NCI-H322M lung, 105%; with HOP-62 NSCLC, 110%; with NCI-H460 lung it was 106%; in the assay on NCI-H522 lung, 106%. The growth with A549/ATCC NSCLC is 113%.

For `O=C(Cc1nc2cc(Cl)c(Cl)cc2nc1CC(=O)c1cccnc1)c1cccnc1`, the growth in the assay with NCI-H23 lung is 88.1%; in the assay on NCI-H226 lung, 77.2%; with NCI-H322M lung it was 78.4%; in the assay on HOP-62 NSCLC it was 86.3%; in the assay on NCI-H460 lung, 82.6%; in the assay on NCI-H522 lung, 58.8%. Also, the values for the growth in the assay with A549/ATCC NSCLC, in the assay with 786-0 renal and with COLO 205 colon were 93.5%, 58.7% and 89.8%, respectively.

As for `CC1=CC(=NC(=O)CBr)C=C/C1=N\S(=O)(=O)c1ccccc1`, the growth is 80.2% with NCI-H23 lung; 68.3% in the assay with NCI-H226 lung; 107% in the assay with NCI-H322M lung; 75.1% in the assay on HOP-62 NSCLC; 98.4% with NCI-H460 lung; -80.4% (active) in the assay on NCI-H522 lung. Besides, the growth was 87% in the assay with A549/ATCC NSCLC, 53.6% with 786-0 renal and 59.5% in the assay on COLO 205 colon.

As for `Cn1ccc(=Nc2ccc(NC(=O)c3ccc(N=c4ccn(C)c5ccc([N+](=O)[O-])cc45)cc3)cc2)cc1`, the growth with NCI-H23 lung was 73.8%; in the assay with NCI-H226 lung it was 70%; in the assay with NCI-H322M lung it was 104%; in the assay with HOP-62 NSCLC, 52.6%; with NCI-H460 lung, 98.5%; in the assay with NCI-H522 lung, 52.7%. In addition, the growth is 78.8% in the assay on 786-0 renal and 56.6% in the assay with COLO 205 colon.

On to `Nc1cc(-c2ccccc2)ccc1O`, for which the growth in the assay with NCI-H23 lung is 101%; in the assay with NCI-H226 lung it was 112%; in the assay with NCI-H322M lung, 87.2%; in the assay on HOP-62 NSCLC, 122%; with NCI-H460 lung it was 102%; in the assay with NCI-H522 lung it was 96.3%. The growth in the assay with A549/ATCC NSCLC was 65.7%; in the assay on 786-0 renal, 97.8%; in the assay with COLO 205 colon, 110%.

With `CN(C)c1ccc(C(C#N)(c2ccccc2)c2ccc(N(C)C)cc2)cc1`, the growth in the assay on NCI-H23 lung was 54.2%; with NCI-H226 lung, 72.3%; in the assay with NCI-H322M lung it was 86.8%; in the assay on HOP-62 NSCLC it was 90.6%; in the assay on NCI-H460 lung, 50.8%; in the assay with NCI-H522 lung it was 82.2%. Moreover, the figures for the growth in the assay with A549/ATCC NSCLC, in the assay with 786-0 renal and in the assay on COLO 205 colon were 49.9%, 67.7% and 45.2%, respectively.
